Screens: PubChem, National Center for Advancing Translational Sciences (NCATS)
Rab9 prom act – qHTS Assay for Rab9 Promoter Activators | Huh7 Rab9 promoter-luciferase reporter, luminescence, 24 h | Potency, µM (titrated, usually from 9.22 µM), for inactives: at the highest dose activation, negative = inhibition, most hits filed as activators | actives 2.8% (n = 320,000) | AID 485297, 2010; note: % of control where 0% means no effect; nearly all actives have a fitted effect of over 60% in size
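Using Huh7 cells stably transfected with Rab9 promoter–luciferase, compounds were incubated 24 h at 37 °C, 5% CO2; luciferase luminescence was read 10 min after reagent addition.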
ELG1 genotoxic – qHTS screen for small molecules that induce genotoxicity in human embryonic kidney (HEK293T) cells expressing luciferase-tagged ELG1; actives 1.3% (n = 330,000); HEK293T ELG1-luciferase reporter, luminescence, 16 h; Potency, µM (series often up to 46 µM), for inactives: at the top dose activity change, positive = activation, most hits filed as activators; note: % of control where 0% means no effect; nearly all actives have a fitted effect of over 60% in size
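ELG1-luciferase HEK293T cells, 2,000/well; compound pinned in; 16 hr, 37 °C, 5% CO2; ONE-Glo, 30 min RT; luminescence on CCD imager.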
FLuc modulator – qHTS profiling assay for firefly luciferase inhibitor/activator using purifed enzyme and Km concentrations of substrates (counterscreen for miR-21 project); AID 588342, 2011; purified FLuc, Km substrates, luminescence inhibition; Potency, µM (titrated, usually from 57.5 µM), without a hit: top-dose activity change, negative = inhibition, usual class: inhibitors; actives 6.9% (n = 360,000); Luciferin 4-monooxygenase (Photinus pyralis), P08659;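 note: plate controls were vehicle for no effect and reference inhibitor for full effect; nearly all actives have a fitted effect of over 55% in size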
Target sequence (P08659 whole entry, looked up): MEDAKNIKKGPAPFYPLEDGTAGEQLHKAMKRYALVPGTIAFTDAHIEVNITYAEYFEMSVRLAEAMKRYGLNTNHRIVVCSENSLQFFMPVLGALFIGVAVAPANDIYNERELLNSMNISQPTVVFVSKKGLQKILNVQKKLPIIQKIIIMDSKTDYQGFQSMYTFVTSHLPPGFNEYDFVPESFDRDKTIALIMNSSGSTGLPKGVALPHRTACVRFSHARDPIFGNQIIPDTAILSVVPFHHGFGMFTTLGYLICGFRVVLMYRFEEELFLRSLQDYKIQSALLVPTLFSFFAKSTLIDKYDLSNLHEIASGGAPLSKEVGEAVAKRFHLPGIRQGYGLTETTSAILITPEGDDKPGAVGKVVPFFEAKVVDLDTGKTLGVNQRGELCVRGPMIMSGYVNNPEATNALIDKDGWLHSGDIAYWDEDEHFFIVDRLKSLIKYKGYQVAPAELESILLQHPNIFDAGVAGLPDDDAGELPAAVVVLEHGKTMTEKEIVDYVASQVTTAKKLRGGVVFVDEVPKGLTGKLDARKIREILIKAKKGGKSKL
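Purified P. pyralis luciferase, 10 nM final, with Km-level 10 uM D-luciferin and 10 uM ATP in 50 mM Tris acetate pH 7.5, 10 mM Mg acetate, 0.01% Tween-20, 0.05% BSA; 6-point qHTS titration about 60 µM downward; luminescence read.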
NPC1 promoter act – qHTS Assay for NPC1 Promoter Activators | actives 2.4% (n = 320,000) | Huh7 NPC1 promoter luciferase reporter, 24 h | Potency, µM (titrated, usually from 9.22 µM), for inactives: at the highest dose activation, hits mostly activators; note: % of control where 0% means no effect; nearly all actives have a fitted effect of over 60% in size
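Readout is luciferase luminescence, reflecting NPC1 promoter activation in stably transfected Huh7 cells after 24 h compound exposure at 37 °C in reduced-serum medium with 10% FBS.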
ELG1 DNA repair – qHTS screen for small molecules that inhibit ELG1-dependent DNA repair in human embryonic kidney (HEK293T) cells expressing luciferase-tagged ELG1; actives 2.3% (n = 330,000); HEK293T ELG1-luciferase reporter, luminescence, 16 h; DNA damage induced by 5-fluorouridine; Potency, µM (titrated, usually from 46.1 µM), inactives show at the top dose activity change, negative = inhibition, most hits filed as inhibitors; note: % is set by controls: 0 for no effect and ±100 for the full control effect; nearly all actives have a fitted effect of over 55% in size
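5-Fluorouridine DNA damage + compound/DMSO, 2,000 cells/well, 16 h, 37 °C/5% CO2. ONE-Glo, 30 min RT, luminescence. Readout = decrease in reporter signal.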
SMN2 splice enh – qHTS Assay for Enhancers of SMN2 Splice Variant Expression. HEK293 SMN2-luciferase splicing reporter, luminescence, 30-36 h. Potency, µM (series often up to 46.1 µM), for inactives: at the top dose activity change, positive = activation, most hits filed as activators. actives 2.8% (n = 210,000). AID 1458, 2008; note: % of control where 0% means no effect; nearly all actives have a fitted effect of over 55% in size
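HEK293 cells carry an SMN2 minigene-luciferase reporter in which exon 7 inclusion puts luciferase in frame. Cells were seeded at 2000 cells/well, attached for 10-12 hours, then exposed to compounds for 30-36 hours at 37C before ONE-Glo luminescence.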
The depositor's hits bear a star; ? = inconclusive; nt = no result given; [ ] = dose if it differs, or a comment. The list is not random: actives were taken first. Their share in the collection is about 9.2%. Calls come from the whole dose curve; as a rule, active = well fitted curve in the direction sought with a large enough effect; inconclusive = small, poorly fitted or top-dose-only effect, or another doubt; inactive = no such curve, though single readings can be large; an effect the other way counts as inactive or inconclusive. Potency is the fitted concentration of half-maximal effect.

SMILES | Rab9 prom act | ELG1 genotoxic | FLuc modulator | NPC1 promoter act | ELG1 DNA repair | SMN2 splice enh
COc1ccc(C(=O)N[C@H](C(=O)Nc2nc3ccccc3[nH]2)C(C)C)cc1 | -5% | 12µM* | 6.7µM* | 15% | ? | 10µM*
COc1cccc(C(=O)Nc2cccc(SC)c2)c1 | ? | 9.2µM* | 9.5µM* | 24% | ? | ?
Cc1ccc(Nc2nc3ccccc3s2)cc1 | 0.71µM* | 7.3µM* | 0.85µM* | 1µM* | ? | 2.8µM*
Cc1ccc(-c2noc(CN(C(=O)COc3cc(C)cc(C)c3C)C(C)C)n2)cc1 | nt | nt | -4% | nt | nt | -19%
CCc1cc(CNC(=O)c2ccc3nc(Cc4ccc(OC)c(OC)c4)oc3c2)on1 | -10% | 9% | -12% | 0% | ? | nt
COc1ccc(NC(=S)NCc2cccs2)cc1 | 4% | -1% | ? | -1% | -9% | ?
CS(=O)(=O)N1CCN(C2C3CC4CC(C3)CC2C4)CC1 (stereo not given) | 2% | -6% | 2% | -1% | ? | nt
COc1ccccc1C(=O)C1CCCN(C(=O)c2ccccc2Cl)C1 (stereo not given) | -2% | -7% | 0% | 2% | -2% | nt
Cc1ccc(SCC(=O)N2CCOCC2)cc1 | ? | ? | ? | 26% | ? | 11µM*
CCc1nc2sc3c(O)cc(=O)[nH]c3c2cc1C | -1% | -1% | 15µM* | 0% | 17% | nt
CC(C)Cn1c(N)c(C(=O)COC(=O)C2Cc3ccccc3CN2S(C)(=O)=O)c(=O)n(C)c1=O (stereo not given) | -13% | -7% | 4% | -14% | 9.2µM* | nt
CSc1ccc(-c2nc3ccc(C)cn3c2Nc2ccccc2C)cc1 | nt | nt | -2% | nt | nt | ?
Cn1c(=O)n(C/C=C/c2ccccc2)c(=O)c2c1nc1n2CCCN1Cc1ccccc1 | 13% | -14% | 1% | 1% | 21µM* | nt
CN(C)c1ccc(NC(=O)c2ccc3nsnc3c2)cc1 | 3.2µM* | 2.6µM* | 5.4µM* | ? | ? | 22µM*
Nc1cc(-c2cccc(Br)c2)nn1Cc1ccccc1 | 5% | 11% | ? | 7% | ? | -40%
N=C1S/C(=C\c2ccc(-c3ccccc3C(=O)O)o2)C(=O)N1c1ccc2c(c1)OCO2 | -11% | 0% | 9.5µM* | -4% | -16% | nt
O=C(COC(=O)c1c2c(nc3ccccc13)CCCC2)Nc1ccc2c(c1)OCO2 | -3% | -11% | ? | 1% | ? | -52%
NC(=O)N/N=C1\CC[C@H](O)C[C@@H]1CC(=O)O | nt | nt | nt | nt | nt | 19%[9.22 µM]
O=C1N[C@H](Cc2ccccc2)COC(=O)[C@H](Cc2ccc(F)cc2)C/C=C\C[C@@H]1CC(=O)N(CCO)Cc1ccccc1 | nt | -8% | nt | nt | ? | nt
COc1ccc(C2(C)CC(=O)NC2=O)cc1 (stereo not given) | -12% | 1% | -1% | -5% | 0% | nt
Cc1cc2nc(-c3ccccn3)c(-c3ccccn3)nc2cc1C | 14% | ? | 4.8µM* | ? | ? | nt
COC(=O)[C@@]1(Cc2ccc(OC)cc2)[C@H]2c3cc(C(=O)N4CCCC4)n(Cc4nc5ccccc5[nH]4)c3C[C@H]2CN1C(=O)c1ccccc1 | nt | nt | nt | nt | nt | -1%
Nc1nnc(-c2ccc(Cl)cc2)s1 | 11% | ? | ? | 19% | ? | -15%
CC(C)Oc1ccc(C(=O)Nc2cccc(S(=O)(=O)N3CCCC3)c2)cc1 | nt | -2% | nt | nt | 23µM* | nt
O=C(Nc1ccc(-c2cn3ccccc3n2)cc1)c1ccco1 | 3.2µM* | ? | 2.4µM* | 2.8µM* | ? | 11µM*
SMILES | Rab9 prom act | ELG1 genotoxic | FLuc modulator | NPC1 promoter act | ELG1 DNA repair | SMN2 splice enh
Nc1ccc(-c2nc3ccccc3o2)cc1 | ? | ? | 6.7µM* | ? | ? | nt
CC(C)c1ccc(NC2CCCN(C(=O)CC3CCCC3)C2)cc1 (stereo not given) | 3% | -5% | -3% | 0% | 0% | nt
CN(C)c1ccc(CNC(=O)C2CCCN(S(=O)(=O)c3ccc4c(c3)oc(=O)n4C)C2)cc1 (stereo not given) | nt | nt | 1% | nt | nt | 1%
O=C(NC1CCN(C(=O)N2c3ccccc3Sc3ccccc32)CC1)c1ccccc1Cl | -3% | -5% | -1% | -3% | -21% | -34%
O=c1cc(Cl)[nH]c(=O)n1CCNc1ncc(C(F)(F)F)cc1Cl | 3.2µM* | 13% | 13µM* | ? | ? | ?
Cc1ccc(S(=O)(=O)NC(=O)OC23COCN2COC3)cc1 | nt | nt | nt | nt | nt | -7%[9.22 µM]
C=CCN(c1ccc(C(=O)NCCSc2ccccc2)cc1)S(C)(=O)=O | 29% | 11% | ? | 18% | 10% | nt
COc1ccc(C(=O)C(C)Oc2cccc(NC(=O)c3cccc([N+](=O)[O-])c3)c2)cc1 (stereo not given) | 1% | -2% | -8% | 0% | 15µM* | -13%
COc1ccc(-c2cc(OC(=O)c3ccccc3C)c3c(C)oc(C)c3c(=O)c2)cc1 | nt | nt | ? | nt | nt | 3%
O=C(CCCN1C(=O)c2cccc3cccc(c23)C1=O)NC1CCS(=O)(=O)C1 (stereo not given) | 3% | -9% | 4.8µM* | 1% | 1% | nt
CC1=CC2=NC(=O)/C(=C\c3cccn3CCOc3cccc(C)c3)C(=N)N2O1 | -6% | -3% | 3% | -3% | 23µM* | ?
N/C(=N\OC(=O)/C=C/c1ccccc1)c1ccccc1 | ? | 8.2µM* | 1.5µM* | ? | ? | nt
COc1ccc2oc(C(=O)OCC(=O)NCCc3ccccc3)c(C)c2c1 | 10% | 17% | -3% | 0% | -2% | nt
Cc1cc(/C=C2/C(=O)N(C)C(=S)N2C)ccc1N1CCCC1 | ? | ? | 4.8µM* | ? | ? | 13µM*
CCCCCC(=O)Nc1ccc(N2CCN(CC)CC2)c(Cl)c1 | 28% | 18µM* | ? | ? | ? | ?
COc1ccc(CCn2c(C(C)C)nc3oc4ccccc4c(=O)c3c2=O)cc1 | -1% | -7% | 3% | -2% | ? | nt
Cc1ccc(/C=C\c2nccc3c2[nH]c2ccccc23)cc1 | ? | ? | 1.7µM* | ? | ? | ?
COc1ccc(N(C)C(=O)Cn2cc(S(=O)(=O)N3CCN(c4ccccc4F)CC3)c3ccccc3c2=O)c(OC)c1 | nt | nt | 4% | nt | nt | -3%
CCN(CC)CCCNC(=O)c1cc(-c2ccc3c(c2)OCO3)on1 | 0% | 4% | -10% | 0% | ? | nt
CC(Sc1n[nH]c(N)n1)C(=O)Nc1cccc2ccccc12 (stereo not given) | 1% | -1% | 3% | -1% | 12% | nt
